Test results: the supplement of paper PMC10849652
Targets with a hit are over-represented here; the source holds about 8,800 in all. About 0.5% of all pairs of compound and target were hits.

Legend:
Experiment in all cases: log2 fold change, soluble protein after heating vs DMSO (PISA); higher = thermal stabilisation; K562 lysate, 10 uM; active = over 0.2 and 3.5 SD of the protein, either way, in both replicates (recomputed)
nilotinib = compound: Cc1cn(-c2cc(NC(=O)c3ccc(C)c(Nc4nccc(-c5cccnc5)n4)c3)cc(C(F)(F)F)c2)cn1 [nilotinib]
In short: (§1)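 K562 pellets were dounce-homogenised in PBS pH 7.4 containing 1 mM MgCl2, and the crude extract, at 1 mg/mL protein, was exposed to 10 μM compound for 30 min. Aliquots were heated for 3 min across 48°C-58°C, pooled, brought to 0.5% NP-40 at 4°C and spun at 21,000xg for 90 min, with the supernatant taken as soluble protein. TMTpro 16plex LC-MS/MS with equalised channel sums quantified that protein. Values are log-two fold changes in thermal stability relative to solvent controls, taken from duplicates.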

[1] = compound: Cc1nc(Nc2n[nH]c3c2CN(C(=O)N[C@H](CN(C)C)c2ccccc2)C3(C)C)c2sccc2n1
In short: as §1

dasatinib = compound: Cc1nc(Nc2ncc(C(=O)Nc3c(C)cccc3Cl)s2)cc(N2CCN(CCO)CC2)n1 [dasatinib]
In short: as §1

[2] = compound: Cc1ncc(-c2ccnc(Nc3ccc(S(C)(=O)=O)cc3)n2)n1C(C)C
In short: as §1

[3] = compound: Cn1cc(-c2ccc3c(c2)CCN3C(=O)Cc2cccc(C(F)(F)F)c2)c2c(N)ncnc21
In short: as §1

quisinostat = compound: Cn1cc(CNCC2CCN(c3ncc(C(=O)NO)cn3)CC2)c2ccccc21 [quisinostat]
In short: as §1

tipifarnib = compound: Cn1cncc1[C@@](N)(c1ccc(Cl)cc1)c1ccc2c(c1)c(-c1cccc(Cl)c1)cc(=O)n2C [tipifarnib]
In short: as §1

[4] = compound: NC(=O)Nc1cc(-c2cccc(F)c2)sc1C(=O)N[C@H]1CCCNC1
In short: as §1

[5] = compound: NC(=O)c1cnc(N[C@@H]2CCCC[C@@H]2N)nc1Nc1cccc(-n2nccn2)c1
In short: as §1

[6] = compound: NC1(c2ccc(-c3nc4ccn5c(=O)[nH]nc5c4cc3-c3ccccc3)cc2)CCC1
In short: as §1

[7] = compound: NCC(=O)Nc1ccc(-n2nc(C(F)(F)F)cc2-c2ccc3c(ccc4ccccc43)c2)cc1
In short: as §1

vorinostat = compound: O=C(CCCCCCC(=O)Nc1ccccc1)NO [vorinostat]
In short: as §1

silmitasertib = compound: O=C(O)c1ccc2c(c1)nc(Nc1cccc(Cl)c1)c1ccncc12 [silmitasertib]
In short: as §1

[8] = compound: O=C1NC(=O)C(c2cnc3ccccn23)=C1c1cn2c3c(cc(F)cc13)CN(C(=O)N1CCCCC1)CC2
In short: as §1

entospletinib = compound: c1cn2cc(-c3ccc4cn[nH]c4c3)nc(Nc3ccc(N4CCOCC4)cc3)c2n1 [entospletinib]
In short: as §1

Measured: log2 fold change

NSUN2 (UniProt Q08J23)
active: vorinostat -0.42
inactive: nilotinib 0.013 | [1] -0.004 | dasatinib -0.023 | [2] -0.005 | [3] 0.022 | quisinostat 0.007 | tipifarnib 0.027 | [4] 0.024 | [5] -0.009 | [6] -0.011 | [7] 0.004 | silmitasertib 0.03 | [8] -0.007 | entospletinib 0.011

NPTN (UniProt Q9Y639)
inactive: nilotinib -0.029 | [1] 0.005 | dasatinib -0.06 | [2] -0.025 | [3] -0.009 | quisinostat -0.038 | tipifarnib 0.043 | [4] 0.031 | [5] 0.004 | [6] 0.002 | [7] 0.067 | vorinostat 0.078 | silmitasertib -0.031 | [8] 0.04 | entospletinib 0.096

NCOR2 (UniProt C9J0Q5)
inactive: nilotinib 0.09 | [1] -0.034 | dasatinib -0.082 | [2] 0.043 | [3] -0.015 | quisinostat -0.034 | tipifarnib -0.045 | [4] 0.047 | [5] 0.025 | [6] 0.022 | [7] 0.093 | silmitasertib -0.016 | [8] 0.011 | entospletinib -0.074
active: vorinostat -0.27

NARF (UniProt Q9UHQ1)
inactive: nilotinib -0.029 | [1] 0.011 | dasatinib 0.01 | [2] -0.031 | [3] 0.014 | quisinostat -0.03 | tipifarnib -0.062 | [4] 0.017 | [5] -0.079 | [6] 0.005 | [7] -0.05 | silmitasertib -0.016 | [8] -0.008 | entospletinib -0.054
active: vorinostat -0.243

NEK9 (UniProt Q8TD19)
inactive: nilotinib -0.024 | [1] 0.13 | dasatinib -0.002 | [2] 0.007 | [3] 0.001 | quisinostat -0.042 | tipifarnib -0.018 | [4] 0.033 | [5] 0.003 | [6] -0.026 | [7] -0.03 | silmitasertib 0.052 | [8] -0.013 | entospletinib 0.013
active: vorinostat -0.45

NUDT4 isoform 2 (UniProt Q9NZJ9)
inactive: nilotinib -0.004 | [1] 0.012 | dasatinib 0.13 | [2] -0.002 | [3] 0.038 | quisinostat -0.012 | tipifarnib -0.044 | [4] 0.016 | [5] -0.042 | [6] 0.043 | [7] 0.057 | silmitasertib -0.034 | [8] 0.018 | entospletinib -0.023
active: vorinostat -0.336

NIT2 (UniProt Q9NQR4)
active: vorinostat 0.346
inactive: nilotinib -0.011 | [1] 0.001 | dasatinib -0.03 | [2] -0.021 | [3] -0.027 | quisinostat 0.004 | tipifarnib 0.019 | [4] 0.021 | [5] -0.016 | [6] -0.023 | [7] -0.001 | silmitasertib -0.001 | [8] -0.007 | entospletinib 0.004

NELFA (UniProt Q9H3P2)
UniProt Q9H3P2, sequence (Q9H3P2 whole entry, looked up): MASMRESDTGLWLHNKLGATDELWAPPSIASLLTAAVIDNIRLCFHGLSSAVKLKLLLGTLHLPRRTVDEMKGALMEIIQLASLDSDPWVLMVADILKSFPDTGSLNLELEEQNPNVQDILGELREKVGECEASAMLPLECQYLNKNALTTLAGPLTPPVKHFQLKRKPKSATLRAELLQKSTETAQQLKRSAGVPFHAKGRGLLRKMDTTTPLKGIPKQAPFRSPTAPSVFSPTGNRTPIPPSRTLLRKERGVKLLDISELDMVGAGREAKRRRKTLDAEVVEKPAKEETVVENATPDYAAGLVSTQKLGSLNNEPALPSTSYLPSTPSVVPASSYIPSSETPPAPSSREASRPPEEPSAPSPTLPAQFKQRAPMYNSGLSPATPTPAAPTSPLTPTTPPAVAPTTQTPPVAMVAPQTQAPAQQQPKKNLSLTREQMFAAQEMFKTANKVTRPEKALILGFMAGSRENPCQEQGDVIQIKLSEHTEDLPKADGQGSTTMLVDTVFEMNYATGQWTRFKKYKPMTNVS
active: vorinostat -0.309
inactive: nilotinib -0.018 | [1] -0.01 | dasatinib -0.064 | [2] -0.02 | [3] -0.009 | quisinostat -0.007 | tipifarnib 0.024 | [4] 0.03 | [5] 0.048 | [6] -0.014 | [7] -0.057 | silmitasertib -0.004 | [8] 0.008 | entospletinib -0.027

PARP14 (UniProt Q460N5)
UniProt Q460N5, sequence (Q460N5 whole entry, looked up): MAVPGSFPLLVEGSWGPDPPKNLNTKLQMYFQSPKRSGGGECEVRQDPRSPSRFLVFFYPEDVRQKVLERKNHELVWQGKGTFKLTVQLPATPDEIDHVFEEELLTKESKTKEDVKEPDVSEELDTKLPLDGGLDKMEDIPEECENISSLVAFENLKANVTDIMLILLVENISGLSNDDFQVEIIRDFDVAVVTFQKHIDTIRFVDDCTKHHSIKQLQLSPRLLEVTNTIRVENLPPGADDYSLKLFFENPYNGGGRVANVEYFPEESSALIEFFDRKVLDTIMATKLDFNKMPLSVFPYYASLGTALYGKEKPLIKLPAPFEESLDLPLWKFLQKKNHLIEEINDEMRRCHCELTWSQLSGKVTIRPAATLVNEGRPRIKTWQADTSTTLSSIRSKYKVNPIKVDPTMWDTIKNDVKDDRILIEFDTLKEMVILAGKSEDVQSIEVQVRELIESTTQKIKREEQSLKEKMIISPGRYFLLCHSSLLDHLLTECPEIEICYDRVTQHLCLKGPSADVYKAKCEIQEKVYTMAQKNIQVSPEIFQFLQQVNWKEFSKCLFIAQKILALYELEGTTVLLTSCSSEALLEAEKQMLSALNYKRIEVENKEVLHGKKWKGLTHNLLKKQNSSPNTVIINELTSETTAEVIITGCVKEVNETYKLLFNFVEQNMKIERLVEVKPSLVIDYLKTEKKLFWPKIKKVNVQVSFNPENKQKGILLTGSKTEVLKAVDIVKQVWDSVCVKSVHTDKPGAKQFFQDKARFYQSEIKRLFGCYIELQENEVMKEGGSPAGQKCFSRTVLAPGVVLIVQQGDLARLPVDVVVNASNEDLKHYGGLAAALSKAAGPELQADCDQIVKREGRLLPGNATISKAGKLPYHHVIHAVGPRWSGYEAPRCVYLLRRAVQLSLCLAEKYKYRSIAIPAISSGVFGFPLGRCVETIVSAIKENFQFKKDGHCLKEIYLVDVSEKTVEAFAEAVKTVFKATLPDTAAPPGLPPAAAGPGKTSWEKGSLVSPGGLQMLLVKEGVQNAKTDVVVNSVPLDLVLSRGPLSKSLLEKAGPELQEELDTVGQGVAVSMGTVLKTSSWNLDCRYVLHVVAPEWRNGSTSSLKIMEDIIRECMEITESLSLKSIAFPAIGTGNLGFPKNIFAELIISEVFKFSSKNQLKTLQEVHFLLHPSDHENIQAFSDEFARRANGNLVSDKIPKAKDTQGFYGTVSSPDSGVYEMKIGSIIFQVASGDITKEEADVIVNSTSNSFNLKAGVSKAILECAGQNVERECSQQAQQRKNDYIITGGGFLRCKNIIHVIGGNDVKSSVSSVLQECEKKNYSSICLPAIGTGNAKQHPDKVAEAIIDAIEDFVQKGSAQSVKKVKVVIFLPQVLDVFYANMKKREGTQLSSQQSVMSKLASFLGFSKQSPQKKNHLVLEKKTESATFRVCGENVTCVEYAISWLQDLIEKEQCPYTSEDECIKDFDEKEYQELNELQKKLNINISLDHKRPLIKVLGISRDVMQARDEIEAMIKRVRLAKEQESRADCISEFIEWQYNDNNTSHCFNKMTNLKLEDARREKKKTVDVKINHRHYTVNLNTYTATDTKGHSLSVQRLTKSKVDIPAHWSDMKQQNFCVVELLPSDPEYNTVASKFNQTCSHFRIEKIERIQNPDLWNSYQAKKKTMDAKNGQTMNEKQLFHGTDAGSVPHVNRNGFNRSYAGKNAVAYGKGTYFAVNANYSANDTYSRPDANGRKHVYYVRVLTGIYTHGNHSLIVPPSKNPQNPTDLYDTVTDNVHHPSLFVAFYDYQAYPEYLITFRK
active: vorinostat -0.391
inactive: nilotinib 0.004 | [1] -0.022 | dasatinib -0.024 | [2] 0.068 | [3] 0.256 | quisinostat -0.025 | tipifarnib -0.068 | [4] 0.128 | [5] 0.051 | [6] -0.09 | [7] -0.006 | silmitasertib 0.009 | [8] 0.149 | entospletinib -0.014

NFATC2 (UniProt Q13469)
UniProt Q13469, sequence (Q13469 whole entry, looked up): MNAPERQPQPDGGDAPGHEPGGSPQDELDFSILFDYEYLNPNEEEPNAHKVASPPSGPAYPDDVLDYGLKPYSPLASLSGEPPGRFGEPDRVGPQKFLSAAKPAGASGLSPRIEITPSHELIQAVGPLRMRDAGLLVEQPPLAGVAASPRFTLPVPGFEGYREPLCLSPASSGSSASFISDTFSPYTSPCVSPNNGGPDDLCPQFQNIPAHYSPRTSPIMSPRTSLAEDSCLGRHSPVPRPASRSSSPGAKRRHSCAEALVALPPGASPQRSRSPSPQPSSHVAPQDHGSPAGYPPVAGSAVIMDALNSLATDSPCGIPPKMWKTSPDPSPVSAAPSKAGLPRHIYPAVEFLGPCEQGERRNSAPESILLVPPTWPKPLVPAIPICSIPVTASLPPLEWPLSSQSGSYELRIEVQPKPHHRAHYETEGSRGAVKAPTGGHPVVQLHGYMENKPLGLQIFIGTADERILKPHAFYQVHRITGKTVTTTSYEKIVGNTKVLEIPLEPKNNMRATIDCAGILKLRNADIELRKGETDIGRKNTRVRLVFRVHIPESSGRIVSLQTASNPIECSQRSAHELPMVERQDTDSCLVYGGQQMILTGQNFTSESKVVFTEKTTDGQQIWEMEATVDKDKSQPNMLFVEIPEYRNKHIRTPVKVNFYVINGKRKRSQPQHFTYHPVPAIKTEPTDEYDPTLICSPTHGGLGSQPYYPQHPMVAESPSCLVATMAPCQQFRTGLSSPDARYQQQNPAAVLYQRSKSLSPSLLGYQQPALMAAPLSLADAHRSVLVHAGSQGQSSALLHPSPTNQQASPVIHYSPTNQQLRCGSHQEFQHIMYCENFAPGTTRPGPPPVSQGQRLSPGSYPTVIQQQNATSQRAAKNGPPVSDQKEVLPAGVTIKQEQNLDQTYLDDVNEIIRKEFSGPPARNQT
inactive: nilotinib -0.001 | [1] -0.052 | dasatinib -0.033 | [2] 0.061 | [3] -0.001 | quisinostat -0.133 | tipifarnib -0.021 | [4] 0.024 | [5] -0.025 | [6] -0.023 | [7] 0.02 | silmitasertib 0.021 | [8] 0.044 | entospletinib -0.062
active: vorinostat -0.411

N6AMT1 (UniProt Q9Y5N5)
UniProt Q9Y5N5, sequence (Q9Y5N5 whole entry, looked up, one chain of several): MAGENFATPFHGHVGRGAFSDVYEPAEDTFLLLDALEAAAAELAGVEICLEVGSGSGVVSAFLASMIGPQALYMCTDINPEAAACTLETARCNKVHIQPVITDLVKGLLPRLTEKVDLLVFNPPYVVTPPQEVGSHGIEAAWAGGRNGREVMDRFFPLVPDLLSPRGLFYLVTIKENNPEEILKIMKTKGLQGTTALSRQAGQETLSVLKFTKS
inactive: nilotinib -0.009 | [1] 0.1 | dasatinib 0.002 | [2] 0.018 | [3] 0.013 | quisinostat 0 | tipifarnib 0.06 | [4] -0.013 | [5] -0.027 | [6] 0.037 | [7] -0.043 | vorinostat 0.076 | silmitasertib -0.025 | [8] -0.007 | entospletinib -0.011

MTHFD1, A0A384N5Y3
active: vorinostat -0.243
inactive: nilotinib 0.005 | [1] -0.018 | dasatinib -0.081 | [2] -0.008 | [3] 0.032 | quisinostat -0.044 | tipifarnib -0.02 | [4] 0.039 | [5] 0.008 | [6] -0.017 | [7] 0.036 | silmitasertib 0.056 | [8] 0.028 | entospletinib 0.026

NGLY1 (UniProt Q96IV0)
inactive: nilotinib -0.004 | [1] 0.02 | dasatinib -0.038 | [2] 0.008 | [3] 0.042 | quisinostat -0.104 | tipifarnib -0.016 | [4] 0.041 | [5] -0.005 | [6] -0.03 | [7] -0.014 | silmitasertib 0.041 | [8] 0.018 | entospletinib 0.034
active: vorinostat -0.29

OSBP2 (UniProt Q969R2)
UniProt Q969R2, sequence (Q969R2 whole entry, looked up): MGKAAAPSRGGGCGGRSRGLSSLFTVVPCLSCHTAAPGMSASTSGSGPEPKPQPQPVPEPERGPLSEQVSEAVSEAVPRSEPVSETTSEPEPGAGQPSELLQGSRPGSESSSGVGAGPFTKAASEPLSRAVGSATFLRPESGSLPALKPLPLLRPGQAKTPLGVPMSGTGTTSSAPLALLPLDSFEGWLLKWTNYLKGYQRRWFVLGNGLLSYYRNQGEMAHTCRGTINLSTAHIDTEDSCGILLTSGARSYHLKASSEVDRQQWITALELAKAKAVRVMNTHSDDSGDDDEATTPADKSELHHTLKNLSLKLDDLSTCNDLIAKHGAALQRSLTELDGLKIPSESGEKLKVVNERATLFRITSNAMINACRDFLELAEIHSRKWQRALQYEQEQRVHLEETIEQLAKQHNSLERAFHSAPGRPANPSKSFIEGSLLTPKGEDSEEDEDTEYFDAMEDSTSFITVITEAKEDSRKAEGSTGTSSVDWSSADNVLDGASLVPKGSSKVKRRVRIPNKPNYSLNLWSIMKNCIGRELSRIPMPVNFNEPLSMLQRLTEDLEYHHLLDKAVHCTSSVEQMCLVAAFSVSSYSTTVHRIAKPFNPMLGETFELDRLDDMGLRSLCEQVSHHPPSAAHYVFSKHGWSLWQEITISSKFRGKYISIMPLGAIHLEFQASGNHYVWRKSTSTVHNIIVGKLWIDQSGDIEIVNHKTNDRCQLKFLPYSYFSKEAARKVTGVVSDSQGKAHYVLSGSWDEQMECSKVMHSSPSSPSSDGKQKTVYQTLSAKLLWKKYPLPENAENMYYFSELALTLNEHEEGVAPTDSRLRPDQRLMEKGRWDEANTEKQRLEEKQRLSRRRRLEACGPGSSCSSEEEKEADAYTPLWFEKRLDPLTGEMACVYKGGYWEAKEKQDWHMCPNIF
inactive: nilotinib -0.053 | [1] -0.038 | dasatinib -0.089 | [2] -0.025 | [3] -0.002 | quisinostat -0.184 | tipifarnib -0.053 | [4] 0.052 | [5] 0.075 | [6] 0.026 | [7] 0.025 | vorinostat 0.055 | silmitasertib -0.147 | [8] 0.023 | entospletinib -0.102

MYH11 isoform 2 (UniProt P35749)
inactive: nilotinib -0.072 | [1] -0.022 | dasatinib -0.043 | [2] -0.011 | [3] 0.014 | quisinostat 0.099 | tipifarnib -0.045 | [4] -0.029 | [5] 0.013 | [6] -0.032 | [7] 0.014 | vorinostat 0.042 | silmitasertib 0.02 | [8] -0.005 | entospletinib 0.013

NUMBL (UniProt Q9Y6R0)
inactive: nilotinib 0.038 | [1] -0.013 | dasatinib -0.041 | [2] -0.12 | [3] 0.219 | quisinostat 0.04 | tipifarnib -0.06 | [5] -0.055 | [6] -0.046 | [7] 0.04 | vorinostat -0.237 | silmitasertib 0.201 | [8] 0.021 | entospletinib 0.102
active: [4] -0.415

NEBL (UniProt O76041)
inactive: nilotinib -0.024 | [1] 0.019 | dasatinib 0.089 | [2] 0.032 | [3] -0.007 | quisinostat -0.045 | tipifarnib 0.008 | [4] -0.065 | [5] -0.018 | [6] -0.03 | [7] 0.056 | vorinostat 0.207 | silmitasertib 0.052 | [8] -0.026 | entospletinib -0.018

N4BP2 (UniProt Q86UW6)
inactive: nilotinib 0.026 | [1] 0.036 | dasatinib -0.024 | [2] -0.043 | [3] 0.061 | quisinostat -0.001 | tipifarnib -0.061 | [4] 0.037 | [5] -0.018 | [6] -0.048 | [7] -0.075 | silmitasertib -0.004 | [8] -0.001 | entospletinib -0.029
active: vorinostat -0.369

MSH3 (UniProt P20585)
inactive: nilotinib -0.007 | [1] 0.034 | dasatinib -0.03 | [2] 0.028 | [3] 0.014 | quisinostat -0.037 | tipifarnib -0.001 | [4] -0.003 | [5] 0.011 | [6] -0.035 | [7] 0.044 | silmitasertib 0.055 | [8] -0.017 | entospletinib 0.025
active: vorinostat -0.316

NTPCR (UniProt Q9BSD7)
UniProt Q9BSD7, sequence (Q9BSD7 whole entry, looked up): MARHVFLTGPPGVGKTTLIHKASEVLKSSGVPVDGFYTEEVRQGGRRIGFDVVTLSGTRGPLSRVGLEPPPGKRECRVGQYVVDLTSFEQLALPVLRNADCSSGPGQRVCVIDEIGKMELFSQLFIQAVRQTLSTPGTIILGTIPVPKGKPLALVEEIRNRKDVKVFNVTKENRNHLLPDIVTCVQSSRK
inactive: nilotinib 0.019 | [1] -0.01 | dasatinib -0.061 | [2] 0.056 | [3] 0.032 | quisinostat -0.088 | tipifarnib 0.003 | [4] 0.028 | [5] 0.017 | [6] -0.027 | [7] 0.014 | silmitasertib 0.029 | [8] 0.003 | entospletinib 0.059
active: vorinostat -0.331

NUSAP1 (UniProt Q9BXS6)
UniProt Q9BXS6, sequence (Q9BXS6 whole entry, looked up): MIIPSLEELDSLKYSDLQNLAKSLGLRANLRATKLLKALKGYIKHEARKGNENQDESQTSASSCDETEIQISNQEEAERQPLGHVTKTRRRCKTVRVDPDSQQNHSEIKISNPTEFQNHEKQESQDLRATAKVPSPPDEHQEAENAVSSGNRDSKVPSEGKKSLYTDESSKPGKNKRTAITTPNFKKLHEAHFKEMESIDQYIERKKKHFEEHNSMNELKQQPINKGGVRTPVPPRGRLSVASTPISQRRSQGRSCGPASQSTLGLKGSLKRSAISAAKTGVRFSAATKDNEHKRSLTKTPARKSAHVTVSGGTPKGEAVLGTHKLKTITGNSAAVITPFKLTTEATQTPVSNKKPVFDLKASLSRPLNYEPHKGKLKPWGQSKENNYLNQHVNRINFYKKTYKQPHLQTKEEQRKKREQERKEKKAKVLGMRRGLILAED
inactive: nilotinib -0.001 | [1] 0.004 | dasatinib 0.045 | [2] -0.009 | [3] -0.047 | quisinostat 0.038 | tipifarnib -0.016 | [4] -0.024 | [5] 0.002 | [6] -0.055 | [7] 0.01 | vorinostat 0.101 | silmitasertib -0.036 | [8] -0.003 | entospletinib -0.001
